Bioassay records as filed in PubChem.
aSyn 5UTR act = Activators via SNCA 5'UTR binding, MLPCN; AID 1814, 2009; activity score, % (tested at 7.5 µM), hits read low; alpha-synuclein 5'UTR reporter, activators screen; 7.1% of 300,000 active; in the data active means activity score below about -60%
* = called active by the depositor. Only a sample is shown.

SMILES	aSyn 5UTR act
O=C(COC(=O)/C=C/c1cccs1)Nc1nc(-c2cccc(Br)c2)cs1	-79*
Cc1cc(Br)ccc1-n1[nH]c(C)c(C=Nc2cccc3nsnc23)c1=O	-70*
O=C(CCCCl)Nc1nc(-c2ccc3c(c2)OCCO3)cs1	-117*
Nc1nc(Nc2ccccc2)nc(NCc2ccccc2)c1[N+](=O)[O-]	84
CCOc1ccc(Nc2nc(N)c3ccccc3n2)cc1	102
CN(C)CCCN(C(=O)C1=COCCO1)c1nc2ccc(Br)cc2s1	-63*
O=C(NC(=S)Nc1ccc2c(c1)OCCO2)c1ccc(F)cc1Cl	-136*
CCc1nnc(NC(=O)CSc2nc3c(cc2C#N)CCCC3)s1	-91*
c1ccc(CCNc2ncnc3nc[nH]c23)cc1	-113*
S=c1[nH]c(-c2ccc(Cl)cc2)cs1	-76*
O=C(c1ccco1)n1c(=S)nc2ccccn21	-172*
COc1cc2[nH]c3ccccc3c2cc1C	-65*
O=C(Cn1nnc(-c2ccc(NC(=O)c3ccccc3F)cc2)n1)NCc1ccc(F)cc1	-66*
CCc1cc(C(c2ccc(OC)c(OC)c2)N2CCOCC2)c(NC(=O)c2ccccc2)s1 (configuration not stated)	-62*
O=C(NCCCN1CCOCC1)C(=O)N/N=C/c1c2ccccc2cc2ccccc12	67
CC(/C=C/c1ccc2c(c1)OCO2)=N/NC(=O)CNc1ccc(C)cc1	-62*
Cc1cc(C)c2sc(N(CCCN(C)C)C(=O)c3ccc(S(=O)(=O)N(C)C4CCCCC4)cc3)nc2c1	53
N/C(=N\NC(=O)Nc1ccccc1)c1ccccn1	-168*
COc1cc(-c2onc3ccc(Br)cc23)cc(OC)c1OC	66
Fc1cc(Cl)c(OCc2noc(-c3ccsc3)n2)c(Cl)c1	-81*
CCCOc1ccc2nc(NC(=O)OC)[nH]c2c1	84
CCS(=O)(=O)Nc1cc(-c2nc3cccnc3s2)ccc1C	-123*
CCN(CC)S(=O)(=O)c1cc([N+](=O)[O-])ccc1NNC(=O)Nc1ccc(Cl)c(Cl)c1	58
COc1ccc(-c2cn3cc(C(=O)NN)ccc3n2)cc1	-92*
COc1ccc(-c2nc(=S)c3c([nH]2)Oc2ccc(C)cc2C3)cc1O	-76*
SMILES	aSyn 5UTR act
Cc1ccc(C(=O)Cn2c(=N)n(N)c3ccccc32)cc1	-166*
COc1cc(/C=C(\C#N)C(=O)N2CCOCC2)ccc1OCc1ccccc1	-120*
CCCCOC(=O)Nc1cccc(Cl)c1C	-104*
O=C(Nc1ccc2oc(=O)ccc2c1)c1ccco1	-75*
O=C(CSc1ccccn1)Nc1ccc2c(c1)OCCO2	-65*
COc1ccc2oc(=N)c(C(=O)Nc3ccccc3Cl)cc2c1	-209*
CN(C)CCCN(C(=O)c1ccco1)c1nc(-c2ccc(Cl)cc2)cs1	-75*
COc1cccc2cc(-c3nc4ccccc4[nH]3)c(=O)oc12	-157*
COc1ccc(/C=C\C(=O)Oc2cccc(/C=N/NC(=O)Cc3ccc(OC)c(OC)c3)c2)cc1	-87*
O=C1C(c2cc(=O)c3ccccc3[nH]2)=C(O)c2ccccc21	-118*
Cc1cc(NC(=O)/C=C/c2ccccc2)no1	-156*
N#Cc1ccsc1NC(=O)COC(=O)c1ccc(NC(N)=O)cc1	-78*
Cc1ccc2sc(N3CCN(C(=O)c4ccc([N+](=O)[O-])o4)CC3)nc2c1C	-76*
c1ccc(Nc2nc(CSc3ncn[nH]3)cs2)cc1	-135*
Nc1c(C(=O)Nc2ccc(F)cc2)sc(=S)n1-c1ccccc1F	-84*
C=CCNC(=S)NC(=O)c1oc2ccccc2c1C	-155*
Cc1ccc(N=Nc2ccc(O)c(/C=N\NC(=O)c3ccc(N)cc3)c2)cc1C	58
Nc1c(-c2ccc(Cl)cc2)cnn1-c1ccccc1	-180*
O=C(N/N=C/C=C/c1ccccc1)c1cc2c(ccc3ccccc32)o1	-80*
COc1ccc(-n2ncc3c(N4CCCCC4)ncnc32)cc1	101
O=C(Nc1ccccc1)Nc1cccc(C(F)(F)F)c1	-73*
O=C1c2ccccc2S(=O)(=O)c2cc(N3CCC4(CC3)OCCO4)ccc21	-118*
O=Cc1s/c(=N\S(=O)(=O)c2ccccc2)n(CCCCl)c1Cl	70
Cc1cccc(C)c1NC(=S)N=Nc1c(O)n(C)c2ccc(S(=O)(=O)N3CCOCC3)cc12	71
CCCn1nnc(NC(=O)c2ccc3ccccc3c2)n1	-185*
SMILES	aSyn 5UTR act
COc1ccc(-n2nc3cc(C)c(NC(=O)c4cccnc4)cc3n2)cc1	-83*
CC(=O)c1ccc(Nc2ccc(-c3ccccc3C)nn2)cc1	-148*
COc1ccc(C(=O)Nc2ccc(C(F)(F)F)n(C)c2=O)cc1	-151*
O=C(NCCc1ccccc1)c1ccc2nccnc2c1	63
CN(C)C(=O)N1CCN(c2nc(-c3ccccc3)cs2)CC1	-192*
COc1cc(C(=O)N/N=C/c2sccc2C)cc(OC)c1OC	114
O=C(/C(C=Nc1cccc(C(F)(F)F)c1)=C(/O)c1ccco1)C(F)(F)F	-194*
Oc1ccc(/C=C/c2ccc3ccccc3n2)cc1	90
O=[N+]([O-])c1cccc(-c2nnc(-c3ccccc3)o2)c1	68
O=C(/C=C/c1cccs1)N1CCCCC1	-92*
O=C(O)c1cc(N/N=C/c2ccc3c(c2)OCO3)ccc1Cl	-73*
Cc1nn(C)c(C)c1S(=O)(=O)N1CCC(C(=O)Nc2ccc3c(c2)OCCO3)CC1	-111*
CC1CN(S(=O)(=O)c2ccc(C(=O)NCCCn3ccnc3)cc2)CC(C)O1 (configuration not stated)	105
O=C(Cn1ncc(Cl)c(Cl)c1=O)N1CCN(Cc2ccccc2)CC1	-71*
COC(=O)c1cccc(NC(=O)C2COc3ccccc3O2)c1 (configuration not stated)	-137*
Cc1cc2cc(C#N)c(SCC(=O)Nc3nonc3C)nc2cc1C	-92*
O=C(NC(=S)Nc1ccccc1Br)c1ccco1	-86*
Cc1ccc(OCC(=O)Nc2ccccc2F)cc1	-72*
COc1ccc(-c2nc3cc([N+](=O)[O-])ccc3o2)cc1	-231*
Fc1ccc2nc3[nH]c4ccccc4c3nc2c1	-161*
O=C(CNC(=O)c1ccccc1Cl)OCC(=O)N1CCc2ccccc21	-117*
O=C(Nc1ccc(F)cc1F)c1cc2nc3c(c(C(F)(F)F)n2n1)CCCC3	-79*
CCc1ccccc1NC(=O)c1cc(-c2ccc(OC)cc2)on1	-77*
CCOC(=O)C1(Cc2ccccc2)CCCN(C(=O)C=C(C)C)C1 (configuration not stated)	-137*
CCOCC(=O)Nc1c(C(=O)Nc2ccc3c(c2)OCO3)oc2ccccc12	-151*
SMILES	aSyn 5UTR act
CC(=O)Oc1ccc2cc(-c3nc4ccccc4n3C)c(=O)oc2c1	-226*
COc1ccc(NC(=O)COc2ccc(C)cc2)c([N+](=O)[O-])c1	-143*
COc1ccc(CCNC(=O)C2CC(c3cccc([N+](=O)[O-])c3)=NO2)cc1 (configuration not stated)	-112*
CN(C)/C=C/C(=O)c1ccc(Br)cc1	-70*
COc1ccccc1N1CCN(c2ccnc3cc(Cl)ccc23)CC1	87
COc1nc(-c2ccccc2)nnc1-c1ccccc1	-124*
COc1ccc(NC(=O)C#Cc2ccccc2)cc1OC	-212*
COc1ccc2cc(S(=O)(=O)c3ccccc3)c(=O)oc2c1	-75*
CNC(=O)/C(C#N)=C/c1ccc(OCCOc2ccccc2)cc1	-66*
O=C1CC(c2ccco2)CC2=C1C1c3ccccc3C(=O)N1c1ccccc1N2 (configuration not stated)	-114*
CCOc1ccc(C(=S)NC2CCCCC2)cc1	-100*
O=C(/C=C/c1ccccc1Cl)Nc1ccncc1	-346*
